In PubChem BioAssay:
Results filed as inconclusive are left out. The source made the active and inactive calls.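 How the source made its calls, unless noted: active means percent response above a set limit, the screen-wide mean plus 3 SD (cut at about 130% in these data); inactive means the rest.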

Key:
[1] = yeast TOR pathway RPL19A-GFP modulators, primary screen, cell-based, S. cerevisiae, multiplex flow cytometry (AID 1862; in the data active means percent of DMSO control GFP below about 86%;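 further: lower values mimic rapamycin by blocking the RPL19A rise seen in DMSO cells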); conditions: S. cerevisiae RPL19A-GFP strain, flow cytometry fluorescence, 3 h; at 10 µM; stronger effect = lower value
[2] = modulators of MEP2-GFP levels in yeast, primary screen, S. cerevisiae, multiplex flow cytometry (AID 1867;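 active means GFP response, as percent of the DMSO control, above the screen-wide mean plus 3 SD, about 139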;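 further: median GFP channel fluorescence of barcode-gated MEP2-GFP cells measured by flow cytometry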); conditions: S. cerevisiae MEP2-GFP strain, 3 h, at 10 µM, stronger effect = higher value, 100% means same as DMSO wells
[3] = modulators of CIT2-GFP expression in yeast, primary screen, S. cerevisiae, GFP fusion, multiplex flow cytometry (AID 1870); conditions: 3 h, at 10 µM, stronger effect = higher value;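 further: barcoded CIT2-GFP strain pooled with four other GFP strains with rapamycin as positive control; median GFP fluorescence per well over plate mean of DMSO wells so 100% = DMSO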
[4] = modulators of LAP4-GFP expression in yeast, primary screen, S. cerevisiae, multiplex flow cytometry (AID 1873;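 active means GFP signal, as percent of the solvent control, above the screen mean plus 3 SD, about 149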); conditions: 3 h, at 10 µM, stronger effect = higher value
[5] = modulators of AGP1-GFP expression in yeast TOR pathway, primary screen, cell-based, multiplex flow cytometry, S. cerevisiae (AID 1887;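 active means GFP signal above the screen-wide mean plus 3 SD, that is over about 124.5% of the solvent control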;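 further: AGP1-GFP fusion strain of S. cerevisiae within a five-strain barcoded multiplex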); conditions: 3 h, at 10 µM, stronger effect = higher value
[6] = inhibitors of CD8+ T cell-vesicle binding, pilot screen, LFA-1/ICAM-1 modulator project, MLPCN validation set, flow cytometry (AID 2523;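 active means response below a set limit, under 55% cells CD8-positive and vesicle-bound, and CD8 cells' 90th-percentile brightness under 279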;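 on vesicle binding response: mean PE anti-B7-1 fluorescence of CD8+ cells relative to row control; 100% = QL9-loaded vesicles with DMSO vehicle in the same plate row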); conditions: 2C mouse CD8+ T cells, at 7 µM, stronger effect = lower value; double positive events: measured here: CD8+/vesicle+ event percentage
[7] = target: Integrin beta-1 (Homo sapiens) + Integrin alpha-4 (Homo sapiens) (UniProt P13612+P05556); experiment: inhibition of HUTS-21 binding to VLA-4, pilot screen, VLA-4 allosteric modulator project, U937 cells, HUTS-21 mAb, flow cytometry, validation set (AID 2674;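 active means inhibition above 50%, about 3 SD of the validation set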;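 further: antibody binding induced by the VLA-4 ligand LDV present at three times its Kd; 0% = LDV ligand with antibody and no compound and 100% = antibody without LDV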); conditions: HUTS-21 LIBS mAb binding, at 6.7 µM, stronger effect = higher value, binding induced by LDV ligand
[8] = superoxide lowering in aged yeast cells, pilot screen, validation compound set (AID 2706;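 active means superoxide response below 65% of plate, a cut near 3 SD across the whole screen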;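 further: yeast exposed to compound for one week at 30 degrees C before staining; 100% = mean of all compound wells on the same plate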); conditions: S. cerevisiae aging, superoxide DHE fluorescence; at 10 µM; stronger effect = lower value
[9] = target: Beta-adrenergic receptor kinase 1 (Homo sapiens) (UniProt P25098); experiment: GRK2 binders displacing RNA aptamer, biochemical, validation, human GRK2, bead flow cytometry (AID 488806;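 active means aptamer binding inhibition above 30%, about 3 SD of noise from non-fluorescent compounds; inactive means inhibition at or below 30%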); conditions: bead-bound GRK2, FAM-aptamer displacement, at 10 µM, stronger effect = higher value
[10] = target: Beta-2 adrenergic receptor (Homo sapiens) (UniProt P07550); experiment: beta2AR agonists driving receptor internalization, pilot screen, cell-based, FAP fluorogen, flow cytometry, validation set (AID 504459;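 active means percent response above 42, roughly 3 SD of non-fluorescent test compounds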;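 further: agonist-driven loss of surface beta2AR via internalization measured by FAP dye flow cytometry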); conditions: Am2.2-beta2AR cells, FAP surface receptor flow cytometry; at 10 µM; stronger effect = higher value
[11] = target: AP-2 complex subunit beta (Homo sapiens) (UniProt P63010); experiment: inhibitors of arrestin peptide binding to AP2, pilot screen, biochemical, validation set, GST-AP2 beads, flow cytometry (AID 504541;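 active means inhibition above 54%, about 3 SD of non-fluorescent compounds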;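 further: AP2 carries R879A mutation and is captured from E. coli lysate; bead-bound FITC arrestin peptide fluorescence measuring arrestin peptide binding to AP2; 0% = DMSO wells and 100% = excess unlabeled arrestin peptide control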); conditions: FITC arrestin peptide, at 10 µM, stronger effect = higher value, AP2 beta2 appendage fragment, R879A mutant
[12] = yeast V-ATPase proton transport modulators, S. cerevisiae, pHLuorin, HTS validation (AID 504600; in the data active means response above about 15%;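 further: plate controls were DMSO for no effect and reference compound for full effect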); conditions: S. cerevisiae pHLuorin cytosolic pH, at 10 µM, stronger effect = higher value
[13] = system: anti-desmoglein-3 scFv antibody binding to human DSG3; experiment: inhibitors of anti-DSG3 scFv binding to DSG3, pilot screen, biochemical, validation compound set, bead-based, flow cytometry (AID 588368;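 active means binding below the plate cutoff, the plate median minus 3 SD, with a reading above zero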;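 further: signal is the median channel fluorescence of bead-bound GFP antibody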); conditions: Protein G beads, DSG3-Fc, scFv-GFP binding, at 10 µM, stronger effect = lower value
[14] = inhibitors of fungal efflux pumps CDR1, CDR2, MDR1, pilot screen, validation compound set, multiplex, phenotypic (AID 588506;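 active means efflux inhibition above 0.42, the validation set average plus 4 SD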;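 further: Nile Red retained in cells so higher fluorescence means more efflux inhibition; 0 = negative control wells and 1 = enniatin B 25 µM full block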); conditions: S. cerevisiae pump-expressing triplex, Nile Red efflux flow cytometry; at 10 µM; stronger effect = higher value; the pumps come from Candida albicans
[15] = target: ATP-binding cassette sub-family B member 6 (Homo sapiens) (UniProt Q9NP58); experiment: ABCB6 transporter inhibitors, pilot screen, K562-ABCB6 cells, flow cytometry, validation set (AID 588550;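 active means inhibition above the screen-wide mean plus 3 SD, about 51%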;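 further: 0% = DMSO wells and 100% = benzethonium chloride 70 µM positive control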); conditions: K562-ABCB6 porphyrin accumulation, 1 h, at 10 µM, stronger effect = higher value
[16] = promoters of myeloid differentiation in arrested cells, primary screen, cell-based, GFP/MAC1 double positive, flow cytometry, validation set (AID 588685;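 active means differentiation response of at least 50%, scaled between solvent and reference control, from cells with both markers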;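 further: compound exposure lasts four days before antibody staining and flow analysis; 0% = DMSO wells and 100% = 5 µM fulvestrant positive control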); conditions: ER-HoxA9 marrow cells, stronger effect = higher value, normalized: vehicle 0, fulvestrant 100

Chain of AP-2 complex subunit beta (Homo sapiens) (P63010 whole entry, looked up, the tested form may be a part, one chain of several): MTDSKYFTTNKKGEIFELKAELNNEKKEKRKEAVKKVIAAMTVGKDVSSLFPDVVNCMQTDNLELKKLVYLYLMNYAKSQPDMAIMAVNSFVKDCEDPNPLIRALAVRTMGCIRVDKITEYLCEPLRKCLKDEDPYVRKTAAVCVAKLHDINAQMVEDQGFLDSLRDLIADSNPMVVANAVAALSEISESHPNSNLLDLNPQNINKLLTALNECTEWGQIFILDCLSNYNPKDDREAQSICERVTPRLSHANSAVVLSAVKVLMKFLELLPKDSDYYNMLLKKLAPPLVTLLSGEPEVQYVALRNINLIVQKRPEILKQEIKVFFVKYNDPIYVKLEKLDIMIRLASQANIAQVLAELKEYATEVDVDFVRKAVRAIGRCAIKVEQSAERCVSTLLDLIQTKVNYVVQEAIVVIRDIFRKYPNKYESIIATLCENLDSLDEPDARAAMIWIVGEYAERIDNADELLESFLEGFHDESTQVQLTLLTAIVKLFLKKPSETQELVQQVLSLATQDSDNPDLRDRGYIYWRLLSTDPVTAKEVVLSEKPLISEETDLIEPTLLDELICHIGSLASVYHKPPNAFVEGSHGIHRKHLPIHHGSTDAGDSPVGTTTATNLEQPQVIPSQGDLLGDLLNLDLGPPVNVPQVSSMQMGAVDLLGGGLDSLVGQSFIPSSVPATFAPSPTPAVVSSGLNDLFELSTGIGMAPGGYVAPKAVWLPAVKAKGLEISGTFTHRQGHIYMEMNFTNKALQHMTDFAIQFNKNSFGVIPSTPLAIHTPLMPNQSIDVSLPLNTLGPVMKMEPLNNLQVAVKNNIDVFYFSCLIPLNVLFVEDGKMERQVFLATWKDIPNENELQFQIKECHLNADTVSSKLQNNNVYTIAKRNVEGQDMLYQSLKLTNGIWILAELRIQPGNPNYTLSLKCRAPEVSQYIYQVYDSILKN
Chain of ATP-binding cassette sub-family B member 6 (Homo sapiens) (Q9NP58 whole entry, looked up): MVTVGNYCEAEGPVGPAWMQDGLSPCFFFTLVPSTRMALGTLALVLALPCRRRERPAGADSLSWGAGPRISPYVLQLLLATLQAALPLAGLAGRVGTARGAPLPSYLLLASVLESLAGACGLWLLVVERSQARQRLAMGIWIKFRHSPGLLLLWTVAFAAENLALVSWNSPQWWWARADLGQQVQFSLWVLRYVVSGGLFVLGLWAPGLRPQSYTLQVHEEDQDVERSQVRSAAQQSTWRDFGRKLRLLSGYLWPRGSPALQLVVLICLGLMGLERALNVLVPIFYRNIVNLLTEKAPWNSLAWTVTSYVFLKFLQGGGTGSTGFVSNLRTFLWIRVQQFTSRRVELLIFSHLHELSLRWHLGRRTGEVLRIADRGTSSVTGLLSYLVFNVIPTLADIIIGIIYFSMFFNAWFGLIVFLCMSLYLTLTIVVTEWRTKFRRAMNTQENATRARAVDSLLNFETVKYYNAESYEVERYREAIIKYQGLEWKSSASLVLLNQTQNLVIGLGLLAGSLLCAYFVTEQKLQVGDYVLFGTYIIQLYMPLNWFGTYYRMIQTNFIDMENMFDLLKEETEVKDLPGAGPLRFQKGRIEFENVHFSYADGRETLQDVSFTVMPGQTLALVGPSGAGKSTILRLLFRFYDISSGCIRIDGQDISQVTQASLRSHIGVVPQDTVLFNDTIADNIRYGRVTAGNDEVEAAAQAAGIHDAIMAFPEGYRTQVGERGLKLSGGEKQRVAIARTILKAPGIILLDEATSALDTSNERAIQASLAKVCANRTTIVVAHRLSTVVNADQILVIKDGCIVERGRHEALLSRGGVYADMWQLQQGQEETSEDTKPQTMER
Chain of Integrin beta-1 (Homo sapiens) + Integrin alpha-4 (Homo sapiens) (P05556 whole entry, looked up): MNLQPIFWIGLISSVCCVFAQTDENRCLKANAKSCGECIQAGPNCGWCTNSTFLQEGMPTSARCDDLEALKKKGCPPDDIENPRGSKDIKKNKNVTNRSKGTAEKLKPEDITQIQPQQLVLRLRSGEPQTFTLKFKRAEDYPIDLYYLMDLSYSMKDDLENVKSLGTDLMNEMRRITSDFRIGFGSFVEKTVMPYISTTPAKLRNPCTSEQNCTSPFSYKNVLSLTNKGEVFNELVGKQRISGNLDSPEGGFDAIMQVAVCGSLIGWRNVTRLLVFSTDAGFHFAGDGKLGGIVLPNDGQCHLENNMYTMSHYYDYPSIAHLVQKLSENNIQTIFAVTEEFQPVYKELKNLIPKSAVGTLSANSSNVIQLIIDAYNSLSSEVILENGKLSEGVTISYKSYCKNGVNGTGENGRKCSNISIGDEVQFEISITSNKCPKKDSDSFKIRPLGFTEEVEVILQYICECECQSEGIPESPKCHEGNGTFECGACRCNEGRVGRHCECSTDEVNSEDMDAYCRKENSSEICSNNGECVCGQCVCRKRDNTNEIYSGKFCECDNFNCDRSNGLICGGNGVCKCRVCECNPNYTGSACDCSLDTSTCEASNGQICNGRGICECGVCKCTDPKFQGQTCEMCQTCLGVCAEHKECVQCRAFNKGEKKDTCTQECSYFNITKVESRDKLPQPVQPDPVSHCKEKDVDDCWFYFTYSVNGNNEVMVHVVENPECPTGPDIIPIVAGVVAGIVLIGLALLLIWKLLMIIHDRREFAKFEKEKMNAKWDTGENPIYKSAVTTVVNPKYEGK
Chain of Integrin beta-1 (Homo sapiens) + Integrin alpha-4 (Homo sapiens) (P13612 whole entry, looked up): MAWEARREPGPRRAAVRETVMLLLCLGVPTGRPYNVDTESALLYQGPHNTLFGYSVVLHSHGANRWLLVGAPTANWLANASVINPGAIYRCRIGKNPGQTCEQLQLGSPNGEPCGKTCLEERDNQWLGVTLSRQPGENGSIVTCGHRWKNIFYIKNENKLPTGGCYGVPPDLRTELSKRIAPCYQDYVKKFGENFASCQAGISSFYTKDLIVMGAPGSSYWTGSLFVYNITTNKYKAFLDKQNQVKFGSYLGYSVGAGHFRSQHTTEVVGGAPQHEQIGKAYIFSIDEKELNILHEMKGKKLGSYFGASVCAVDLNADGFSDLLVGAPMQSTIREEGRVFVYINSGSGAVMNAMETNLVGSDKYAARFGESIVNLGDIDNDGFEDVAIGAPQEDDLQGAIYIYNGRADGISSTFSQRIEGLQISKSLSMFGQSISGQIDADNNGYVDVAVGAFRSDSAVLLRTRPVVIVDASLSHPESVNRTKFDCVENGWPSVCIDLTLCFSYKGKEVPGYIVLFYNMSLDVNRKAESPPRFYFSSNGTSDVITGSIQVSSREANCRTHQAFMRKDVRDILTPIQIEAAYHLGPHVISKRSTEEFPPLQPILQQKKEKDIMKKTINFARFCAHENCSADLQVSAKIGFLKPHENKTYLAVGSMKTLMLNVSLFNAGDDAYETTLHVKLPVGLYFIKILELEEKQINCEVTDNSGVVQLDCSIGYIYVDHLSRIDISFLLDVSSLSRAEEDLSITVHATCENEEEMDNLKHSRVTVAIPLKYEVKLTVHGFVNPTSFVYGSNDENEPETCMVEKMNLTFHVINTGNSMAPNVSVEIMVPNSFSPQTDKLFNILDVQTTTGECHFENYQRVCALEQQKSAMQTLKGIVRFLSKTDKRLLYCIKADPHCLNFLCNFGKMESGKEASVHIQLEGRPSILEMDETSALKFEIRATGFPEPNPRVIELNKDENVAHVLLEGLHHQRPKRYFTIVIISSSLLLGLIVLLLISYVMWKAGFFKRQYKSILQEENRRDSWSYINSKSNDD
Chain of Beta-adrenergic receptor kinase 1 (Homo sapiens) (P25098 whole entry, looked up): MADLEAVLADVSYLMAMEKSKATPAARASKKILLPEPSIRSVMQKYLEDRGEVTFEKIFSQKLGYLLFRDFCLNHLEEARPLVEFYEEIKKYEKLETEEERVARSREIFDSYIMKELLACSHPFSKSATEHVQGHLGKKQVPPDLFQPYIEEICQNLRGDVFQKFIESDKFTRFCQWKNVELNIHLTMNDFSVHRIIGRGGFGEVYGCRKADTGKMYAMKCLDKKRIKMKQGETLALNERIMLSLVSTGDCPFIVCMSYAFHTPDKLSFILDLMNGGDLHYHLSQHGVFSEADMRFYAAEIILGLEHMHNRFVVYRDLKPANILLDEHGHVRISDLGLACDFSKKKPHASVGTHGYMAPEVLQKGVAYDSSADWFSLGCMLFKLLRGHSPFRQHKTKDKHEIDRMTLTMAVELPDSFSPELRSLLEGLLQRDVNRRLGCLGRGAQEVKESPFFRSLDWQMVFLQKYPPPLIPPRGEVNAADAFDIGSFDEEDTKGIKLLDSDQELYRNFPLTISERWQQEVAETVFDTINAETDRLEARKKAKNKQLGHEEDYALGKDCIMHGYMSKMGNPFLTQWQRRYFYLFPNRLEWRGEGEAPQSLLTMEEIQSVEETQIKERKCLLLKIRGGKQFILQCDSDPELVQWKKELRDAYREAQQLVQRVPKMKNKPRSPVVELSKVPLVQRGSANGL
Chain of Beta-2 adrenergic receptor (Homo sapiens) (P07550 whole entry, looked up): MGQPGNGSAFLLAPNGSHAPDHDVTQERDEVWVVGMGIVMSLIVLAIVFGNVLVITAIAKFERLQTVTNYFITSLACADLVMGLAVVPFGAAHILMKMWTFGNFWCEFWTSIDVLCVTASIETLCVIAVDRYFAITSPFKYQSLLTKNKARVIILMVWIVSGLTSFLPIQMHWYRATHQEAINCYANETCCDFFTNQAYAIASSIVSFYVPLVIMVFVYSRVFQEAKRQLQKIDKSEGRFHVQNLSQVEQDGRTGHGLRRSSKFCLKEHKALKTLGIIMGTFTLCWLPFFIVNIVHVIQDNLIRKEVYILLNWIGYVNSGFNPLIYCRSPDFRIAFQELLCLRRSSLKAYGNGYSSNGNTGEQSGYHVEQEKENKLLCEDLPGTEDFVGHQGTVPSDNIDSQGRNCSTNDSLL

CN1[C@@H]2CC[C@H]1CC(OC(=O)C(CO)c1ccccc1)C2 (some centres not stated)
inactive: percent of DMSO control GFP [1] 99.6% | GFP response vs DMSO [2] 97.7% | percent response of DMSO control [3] 103% | GFP response vs DMSO [4] 86.1% | GFP response, % of DMSO [5] 98% | vesicle binding response [6] 163% | inhibition [7] 8.29% | superoxide response (% of plate) [8] 113% | aptamer binding inhibition [9] 25% | response [10] -0.25% | inhibition [11] -4.27% | response [12] 3.64% | binding (% of control) [13] 101% | efflux inhibition (fraction of control) [14] -0.205 | inhibition [15] 7% | differentiation response [16] -13.3%
61.1%: double positive events [6]

COc1ccc(NC(=O)CC(c2ccccc2)c2ccco2)cc1 (configuration not stated)
inactive: percent of DMSO control GFP [1] 103% | GFP response vs DMSO [2] 97.2% | percent response of DMSO control [3] 105% | GFP response vs DMSO [4] 86.8% | GFP response, % of DMSO [5] 96.8% | vesicle binding response [6] 164% | inhibition [7] -15% | superoxide response (% of plate) [8] 91.5% | aptamer binding inhibition [9] 2% | response [10] -5.85% | inhibition [11] -3.8% | response [12] 3.58% | binding (% of control) [13] 100% | efflux inhibition (fraction of control) [14] -0.07 | inhibition [15] 3% | differentiation response [16] 1.22%
62.8%: double positive events [6]

Cc1ccc(/C(=C\CN2CCCC2)c2ccccn2)cc1
inactive: percent of DMSO control GFP [1] 107% | GFP response vs DMSO [2] 104% | percent response of DMSO control [3] 108% | GFP response vs DMSO [4] 88.2% | GFP response, % of DMSO [5] 100% | vesicle binding response [6] 146% | inhibition [7] 12.3% | superoxide response (% of plate) [8] 106% | aptamer binding inhibition [9] 1% | response [10] 7.2% | inhibition [11] -9.23% | response [12] 0.97% | binding (% of control) [13] 108% | efflux inhibition (fraction of control) [14] 0.01 | inhibition [15] -16% | differentiation response [16] -19.2%
57.7%: double positive events [6]

C=CCOc1ccc(C(=O)CC)cc1OC
60%: double positive events [6]
inactive: percent of DMSO control GFP [1] 102% | GFP response vs DMSO [2] 105% | percent response of DMSO control [3] 104% | GFP response vs DMSO [4] 106% | GFP response, % of DMSO [5] 98.6% | vesicle binding response [6] 174% | inhibition [7] 8.29% | superoxide response (% of plate) [8] 103% | aptamer binding inhibition [9] 1% | response [10] 2.91% | inhibition [11] -8.48% | response [12] 9.51% | binding (% of control) [13] 106% | efflux inhibition (fraction of control) [14] 0.03 | inhibition [15] -4% | differentiation response [16] -6.03%

COC(=O)c1ccc2c(c1)C(=O)/C(=C/c1ccc(O)cc1)O2
59%: double positive events [6]
inactive: percent of DMSO control GFP [1] 95.4% | GFP response vs DMSO [2] 109% | percent response of DMSO control [3] 92% | GFP response vs DMSO [4] 111% | GFP response, % of DMSO [5] 95.5% | vesicle binding response [6] 90.4% | inhibition [7] -8.62% | superoxide response (% of plate) [8] 102% | aptamer binding inhibition [9] 2% | response [10] -5.34% | inhibition [11] 6.94% | response [12] -1.86% | binding (% of control) [13] 100% | efflux inhibition (fraction of control) [14] 0.19 | inhibition [15] 2% | differentiation response [16] -26.4%

COc1ccc(-c2coc3c(CN4CCOCC4)c(O)ccc3c2=O)cc1
inactive: percent of DMSO control GFP [1] 105% | GFP response vs DMSO [2] 99.7% | percent response of DMSO control [3] 109% | GFP response vs DMSO [4] 93.7% | GFP response, % of DMSO [5] 105% | vesicle binding response [6] 118% | inhibition [7] -5.11% | superoxide response (% of plate) [8] 103% | aptamer binding inhibition [9] -6% | response [10] -34.4% | response [12] -2.03% | binding (% of control) [13] 103% | efflux inhibition (fraction of control) [14] 0.31 | inhibition [15] -5% | differentiation response [16] -3.11%
active: inhibition [11] 55.9%
57.5%: double positive events [6]
